The structures appear in SMILES notation. Counter-ions that a name gives are not always drawn. ± gives the standard deviation of the averaged measurements.

This experiment relates to A549. Nature of the experiment: relative viability (normalised to negative control = 1, bortezomib = 0) (fraction); higher = less cytotoxic. Particulars: inflammatory serum-free RHB-A with cytokines + LPS, 5 d + 24 h CellTiter-Blue. On the technique in general: The colour change of resazurin is a common sign of viable cells or microbes.
The mark [1] stands for this setting: compound 30 nM, GSK126 pretreatment: 5 uM GSK126.
Where [2] appears, read: compound 30 nM, GSK126 pretreatment: none (vehicle).
Where [3] appears, read: compound 300 nM, GSK126 pretreatment: 5 uM GSK126.
The mark [4] stands for this setting: compound 300 nM, GSK126 pretreatment: none (vehicle).

In the case of `Cn1cnc2c(F)c(Nc3ccc(Br)cc3Cl)c(C(=O)NOCCO)cc21` [AZD6244(Selumetinib)], the relative viability is, setting by setting: under setting [1], 0.401 ± 0.0087; under setting [2], 0.592 ± 0.045; under setting [3], 0.203 ± 0.028; under setting [4], 0.34 ± 0.022.

For `O=C(O)C1(C(=O)O)CCC1.[NH2-].[NH2-].[Pt+2]` [Carboplatin], the relative viability is, setting by setting: under setting [1], 0.75 ± 0.042; under setting [2], 0.748 ± 0.059; under setting [3], 0.742 ± 0.048; under setting [4], 0.812 ± 0.0056.

Take `OC[C@H]1O[C@@H](n2cnc3c2N=CNC[C@H]3O)C[C@@H]1O` [Pentostatin]: the relative viability stood at 0.908 ± 0.068 under setting [1], 0.918 ± 0.062 under setting [2], 0.931 ± 0.076 under setting [3] and 0.914 ± 0.056 under setting [4].

For `CC(C)C[C@H](NC(=O)[C@H](Cc1ccccc1)NC(=O)c1cnccn1)B(O)O` [Bortezomib], the relative viability was found to be 0.00425 ± 0.0011 under setting [1], 0.015 ± 0.0062 under setting [2], 0.00234 ± 0.0024 under setting [3] and 0.00262 ± 0.0014 under setting [4].

`CC(C)n1nc(-c2cc3cc(O)ccc3[nH]2)c2c(N)ncnc21`: the relative viability under setting [1] amounted to 0.686 ± 0.035, the relative viability under setting [2] was 0.751 ± 0.032, the relative viability under setting [3] was 0.37 ± 0.014 and the relative viability under setting [4] was found to be 0.431 ± 0.043.

Regarding `Cn1cc(C2=C(c3ccc(Cl)cc3Cl)C(=O)NC2=O)c2ccccc21`, the relative viability is 0.787 ± 0.042 under setting [1], 0.778 ± 0.046 under setting [2], 0.695 ± 0.079 under setting [3] and 0.802 ± 0.05 under setting [4].

As to `Cc1cc(Nc2cc(CN3CCOCC3)c3nc(C)c(Cc4ccc(Cl)cc4F)n3n2)n[nH]1`, the relative viability was found to be 0.974 ± 0.13 under setting [1], 0.988 ± 0.062 under setting [2], 1.24 ± 0.078 under setting [3] and 1.23 ± 0.03 under setting [4].

`CN(C)C/C=C/C(=O)Nc1cc2c(Nc3ccc(F)c(Cl)c3)ncnc2cc1O[C@H]1CCOC1` [BIBW2992; BIBW2992(Tovok)]: the relative viability reads like this: under setting [1], 0.389 ± 0.018; under setting [2], 0.374 ± 0.028; under setting [3], 0.281 ± 0.036; under setting [4], 0.328 ± 0.052.

On to `CNC(=O)CN1CCC(Oc2cc3c(Nc4cccc(Cl)c4F)ncnc3cc2OC)CC1`, for which the relative viability reads like this: under setting [1], 0.536 ± 0.14; under setting [2], 0.525 ± 0.058; under setting [3], 0.346 ± 0.075; under setting [4], 0.375 ± 0.024.

As for `CCCCC(=O)OCC(=O)[C@]1(O)Cc2c(O)c3c(c(O)c2[C@@H](O[C@H]2C[C@H](NC(=O)C(F)(F)F)[C@H](O)[C@H](C)O2)C1)C(=O)c1c(OC)cccc1C3=O` [Valrubicin], the relative viability under setting [1] is 0.989 ± 0.055, the relative viability under setting [2] came to 1.01 ± 0.042, the relative viability under setting [3] was 0.899 ± 0.027 and the relative viability under setting [4] amounted to 0.879 ± 0.041.

As for `C=CC(=O)Nc1cc2c(Nc3ccc(F)c(Cl)c3)ncnc2cc1OCCCN1CCOCC1` [CI-1033(Canertinib)], the relative viability runs as follows: under setting [1], 0.602 ± 0.014; under setting [2], 0.595 ± 0.017; under setting [3], 0.483 ± 0.028; under setting [4], 0.502 ± 0.028.

Take `Nc1ncnc2c1c(-c1cccc(OCc3ccccc3)c1)cn2C1CC(CN2CCCC2)C1` (configuration not stated): the relative viability under setting [1] is 0.733 ± 0.037, the relative viability under setting [2] was 0.748 ± 0.028, the relative viability under setting [3] worked out at 0.287 ± 0.021 and the relative viability under setting [4] stood at 0.333 ± 0.059.

`CCOc1cc2ncc(C#N)c(Nc3ccc(OCc4ccccn4)c(Cl)c3)c2cc1NC(=O)/C=C/CN(C)C` [Neratinib]: the relative viability under setting [1] was determined as 0.713 ± 0.16, the relative viability under setting [2] came to 0.675 ± 0.14, the relative viability under setting [3] amounted to 0.196 ± 0.014 and the relative viability under setting [4] came out at 0.183 ± 0.014.

Consider `Cc1cnc(NC(=O)Nc2cc(Br)c(C)cc2OC[C@@H]2CNCCO2)cn1`, for which the relative viability is, setting by setting: under setting [1], 0.539 ± 0.03; under setting [2], 0.607 ± 0.081; under setting [3], 0.414 ± 0.05; under setting [4], 0.338 ± 0.028.

Turning to `Cc1ccc(C(=O)Nc2cccc(C(F)(F)F)c2)cc1Nc1nc(-c2cccnc2)nc2c1cnn2C`, the relative viability by setting is: under setting [1], 0.992 ± 0.12; under setting [2], 0.959 ± 0.17; under setting [3], 1.01 ± 0.13; under setting [4], 1.06 ± 0.15.

Take `S=c1[nH]cnc2nc[nH]c12` [Mercaptopurine]: the relative viability by setting is: under setting [1], 0.9493 ± 0.0049; under setting [2], 0.969 ± 0.053; under setting [3], 0.958 ± 0.067; under setting [4], 0.984 ± 0.011.

Consider `Oc1cccc(-c2nc(N3CCOCC3)c3oc4ncccc4c3n2)c1`, for which the relative viability reads like this: under setting [1], 0.743 ± 0.082; under setting [2], 0.805 ± 0.11; under setting [3], 0.113 ± 0.011; under setting [4], 0.127 ± 0.025.

In the case of `O=c1cc(N2CCOCC2)oc2c(-c3ccccc3)cccc12`, the relative viability runs as follows: under setting [1], 0.773 ± 0.033; under setting [2], 0.819 ± 0.048; under setting [3], 0.748 ± 0.15; under setting [4], 0.835 ± 0.068.

`C[S+]([O-])c1ccc(-c2nc(-c3ccc(F)cc3)c(-c3ccncc3)[nH]2)cc1` (configuration not stated): the relative viability under setting [1] was determined as 1.03 ± 0.22, the relative viability under setting [2] stood at 0.902 ± 0.11, the relative viability under setting [3] came to 1.3 ± 0.14 and the relative viability under setting [4] amounted to 1.14 ± 0.13.

As for `CC[C@]1(O)C[C@@H]2CN(CCc3c([nH]c4ccccc34)[C@@](C(=O)OC)(c3cc4c(cc3OC)N(C)[C@H]3[C@@](O)(C(=O)OC)[C@H](OC(C)=O)[C@]5(CC)C=CCN6CC[C@]43[C@@H]65)C2)C1` [Vinblastine sulfate salt; Vinblastine sulfate], the relative viability runs as follows: under setting [1], 0.447 ± 0.011; under setting [2], 0.286 ± 0.039; under setting [3], 0.277 ± 0.024; under setting [4], 0.255 ± 0.022.

As for `CCN1CCN(Cc2ccc(-c3cc4c(N[C@H](C)c5ccccc5)ncnc4[nH]3)cc2)CC1`, the relative viability under setting [1] was 0.695 ± 0.092, the relative viability under setting [2] was 0.693 ± 0.028, the relative viability under setting [3] is 0.446 ± 0.042 and the relative viability under setting [4] was 0.414 ± 0.068.

As for `COC(=O)c1ccc2c(C(=Nc3ccc(N(C)C(=O)CN4CCN(C)CC4)cc3)c3ccccc3)c(O)[nH]c2c1` [BIBF1120(Vargatef)], the relative viability by setting is: under setting [1], 0.825 ± 0.044; under setting [2], 0.812 ± 0.16; under setting [3], 0.844 ± 0.13; under setting [4], 1.01 ± 0.18.

`COc1ccc2c3n(c(=NC(=O)c4cccnc4)nc2c1OC)CCN3`: the relative viability runs as follows: under setting [1], 0.7 ± 0.049; under setting [2], 0.75 ± 0.044; under setting [3], 0.578 ± 0.14; under setting [4], 0.735 ± 0.031.

With `Nc1ncnc2c1c(-c1cnc3[nH]ccc3c1)nn2C1CCCC1`, the relative viability runs as follows: under setting [1], 0.767 ± 0.06; under setting [2], 0.797 ± 0.071; under setting [3], 0.494 ± 0.039; under setting [4], 0.533 ± 0.069.

As for `Cc1nc(Nc2ncc(C(=O)Nc3c(C)cccc3Cl)s2)cc(N2CCN(CCO)CC2)n1` [Dasatinib], the relative viability runs as follows: under setting [1], 0.89 ± 0.089; under setting [2], 0.882 ± 0.093; under setting [3], 1.03 ± 0.077; under setting [4], 0.956 ± 0.12.

Regarding `Cc1ccc([N+](=O)[O-])cc1S(=O)(=O)N(C)/N=C/c1cnc2ccc(Br)cn12` [PIK-75 Hydrochloride], the relative viability is, setting by setting: under setting [1], 0.0451 ± 0.0082; under setting [2], 0.101 ± 0.062; under setting [3], -0.00172 ± 0.0047; under setting [4], -0.00104 ± 0.0047.

For `O=C1c2c(O)ccc(O)c2C(=O)c2c(NCCNCCO)ccc(NCCNCCO)c21` [Mitoxantrone; Mitoxantrone dihydrochloride], the relative viability runs as follows: under setting [1], 0.483 ± 0.02; under setting [2], 0.376 ± 0.022; under setting [3], 0.148 ± 0.013; under setting [4], 0.137 ± 0.008.

With `Nc1ccn([C@@H]2O[C@H](CO)[C@@H](O)C2(F)F)c(=O)n1` [Gemcitabine hydrochloride; Gemcitabine HCl], the relative viability is, setting by setting: under setting [1], 0.396 ± 0.12; under setting [2], 0.264 ± 0.087; under setting [3], 0.39 ± 0.093; under setting [4], 0.19 ± 0.087.

As to `O=C1C(c2c(O)[nH]c3ccccc23)=Nc2ccccc21` [Indirubin; INDIRUBIN], the relative viability by setting is: under setting [1], 0.788 ± 0.038; under setting [2], 0.796 ± 0.041; under setting [3], 0.762 ± 0.078; under setting [4], 0.807 ± 0.045.

`Nc1nc2[nH]cnc2c(=S)[nH]1` [Thioguanine]: the relative viability under setting [1] was found to be 0.978 ± 0.039, the relative viability under setting [2] amounted to 0.929 ± 0.043, the relative viability under setting [3] is 0.917 ± 0.045 and the relative viability under setting [4] was 1 ± 0.073.

Turning to `CCOc1ccn(-c2ccc(F)cc2)c(=O)c1C(=O)Nc1ccc(Oc2ccnc(N)c2Cl)c(F)c1`, the relative viability under setting [1] is 0.905 ± 0.21, the relative viability under setting [2] stood at 0.914 ± 0.17, the relative viability under setting [3] amounted to 0.977 ± 0.21 and the relative viability under setting [4] turned out to be 1.08 ± 0.16.

As for `CC(C)Cn1cnc2c(N)nc3ccccc3c21` [Imiquimod], the relative viability runs as follows: under setting [1], 0.8017 ± 0.004; under setting [2], 0.794 ± 0.058; under setting [3], 0.863 ± 0.059; under setting [4], 0.911 ± 0.019.

For the compound `CCS(=O)(=O)c1cccc(-c2cc(C(=O)NC3CCN(C)CC3)c(C)c3[nH]c4ncc(C)cc4c23)c1`, the relative viability under setting [1] amounted to 0.702 ± 0.12, the relative viability under setting [2] came to 0.72 ± 0.058, the relative viability under setting [3] came to 0.553 ± 0.083 and the relative viability under setting [4] was 0.485 ± 0.031.
